Source: PubChem BioAssay (NCATS)
Records with an inconclusive call do not appear. Active and inactive are the calls of the source. Calls follow the shape of the dose curve; as a rule, active = well fitted curve in the direction sought with a large enough effect; inconclusive = small, poorly fitted or top-dose-only effect, or another doubt; inactive = no such curve, though single readings can be large; an effect the other way counts as inactive or inconclusive.

How the values were obtained:
[1] = qHTS of pediatric cancer cell lines to identify multiple opportunities for drug repurposing: Primary screen for SK-N-SH cells (AID 1347098); also: nearly all actives have a fitted effect of over 65% in size; also: potency is read from the fitted curve at half-maximal effect;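 as to activity change, negative = cytotoxic: DMSO served as neutral control and bortezomib at 2.3 µM as positive control; % is scaled to controls: 0 for no effect and ±100 for the full control effect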
In short: (§1)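 Cells (500-1,000/well) rested 5 h, then received compounds for 48 h; metabolically active cells were measured by CellTiter-Glo luminescence. Final concentrations spanned up to 46 µM (MIPE, 11-point) or 0.59 nM-46 µM (NPC, 8-point) in primary screens, 11-point in follow-ups.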

[2] = qHTS of pediatric cancer cell lines to identify multiple opportunities for drug repurposing: Primary screen for NB1643 cells (AID 1347099);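 also: plate controls were DMSO neutral control for no effect and bortezomib positive control for full effect; nearly all actives have a fitted effect of over 50% in size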
In short: (§2)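 CRCs from 8- or 11-point titrations (lowest final 0.59 nM NPC, 0.78 nM MIPE). Cell viability: CellTiter-Glo after 48 h incubation, 15 min room-temperature development, luminescence imaging.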

[3] = qHTS of pediatric cancer cell lines to identify multiple opportunities for drug repurposing: Primary screen for BT-12 cells (AID 1347101); also: nearly all actives have a fitted effect of over 25% in size; also: potency is read from the fitted curve at half-maximal effect;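 as to activity change, negative = cytotoxic: plate controls were DMSO for no effect and bortezomib positive control for full effect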
In short: as §1

[4] = qHTS of pediatric cancer cell lines to identify multiple opportunities for drug repurposing: Primary screen for Rh18 cells (AID 1347102); also: % is scaled to controls: 0 for no effect and ±100 for the full control effect; nearly all actives have a fitted effect of over 65% in size
In short: as §1

[5] = qHTS of pediatric cancer cell lines to identify multiple opportunities for drug repurposing: Primary screen for OHS-50 cells (AID 1347103); also: nearly all actives have a fitted effect of over 40% in size; also: potency is read from the fitted curve at half-maximal effect;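 as to activity change, negative = cytotoxic: plate controls were DMSO neutral control for no effect and bortezomib positive control for full effect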
In short: as §1

[6] = qHTS of pediatric cancer cell lines to identify multiple opportunities for drug repurposing: Primary screen for RD cells (AID 1347104); also: nearly all actives have a fitted effect of over 55% in size; also: potency is read from the fitted curve at half-maximal effect;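 as to activity change, negative = cytotoxic: plate controls were DMSO for no effect and bortezomib for full effect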
In short: as §2

[7] = qHTS of pediatric cancer cell lines to identify multiple opportunities for drug repurposing: Primary screen for MG 63 (6-TG R) cells (AID 1347105); also: % is scaled to controls: 0 for no effect and ±100 for the full control effect; nearly all actives have a fitted effect of over 50% in size
In short: as §2

[8] = qHTS of pediatric cancer cell lines to identify multiple opportunities for drug repurposing: Primary screen for control Hh wild type fibroblast cells (AID 1347106);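 also: series mostly up to about 46 µM; % is scaled to controls: 0 for no effect and ±100 for the full control effect; a drop in luminescence marks cytotoxicity and a rise apparent proliferation; nearly all actives have a fitted effect of over 55% in size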
In short: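 Cells (500-1,000/well) in growth media were settled 5 h at 37 degrees C, then given compounds for 48 h. Viability was read as CellTiter-Glo luminescence. Primary runs used MIPE at 11 points (0.78 nM-46 µM) and NPC at 8 points (0.59 nM-46 µM); follow-ups used 11 points.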

[9] = qHTS of pediatric cancer cell lines to identify multiple opportunities for drug repurposing: Primary screen for LAN-5 cells (AID 1347100);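 also: plate controls were DMSO neutral control for no effect and bortezomib positive control for full effect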
In short: as §1

[10] = qHTS of pediatric cancer cell lines to identify multiple opportunities for drug repurposing: Primary screen for Saos-2 cells (AID 1347097); also: potency is read from the fitted curve at half-maximal effect; nearly all actives have a fitted effect of over 40% in size
In short: as §2

CCCCN(CCCC)CCCOC(=O)c1ccc(N)cc1
inactive: Potency [1] | Potency [2] | Potency [3] | Potency [4] | Potency [5] | Potency [6] | Potency [7] | outcome [8]

NCC(=O)CCC(=O)O
inactive: Potency [1] | Potency [2] | Potency [9] | Potency [4] | Potency [5] | Potency [6] | Potency [7] | outcome [8]

NS(=O)(=O)c1cc2c(cc1Cl)NC(CSCc1ccccc1)=NS2(=O)=O
inactive: Potency [1] | Potency [2] | Potency [9] | Potency [3] | Potency [4] | Potency [5] | Potency [6] | Potency [7] | outcome [8]

O=c1[nH]c(=O)c2[nH]c(=O)[nH]c2[nH]1
inactive: activity change, negative = cytotoxic [1] 13.8% [at 11.4 µM] | activity change, negative = cytotoxic [2] -5.19% [at 9.22 µM] | activity change, negative = cytotoxic [9] 19.2% [at 9.22 µM] | activity change, negative = cytotoxic [6] 1.57% [at 9.22 µM] | activity change, negative = cytotoxic [7] -26.1% [at 9.22 µM] | activity change, negative = cytotoxic [8] 8.6% [at 9.22 µM]

COC(=O)C1=C(C)NC(C)=C(C(=O)OC)C1c1ccccc1[N+](=O)[O-]
active: Potency [1] 21.7 µM
inactive: Potency [2] | Potency [9] | Potency [3] | Potency [4] | Potency [7] | outcome [8]

CN(C)CC[C@@H](c1ccc(Cl)cc1)c1ccccn1
inactive: Potency [1] | Potency [9] | Potency [3] | Potency [4] | Potency [5] | Potency [6] | Potency [7] | outcome [8]

Oc1cccc(O)c1
inactive: Potency [1] | Potency [2] | Potency [3] | Potency [4] | Potency [5] | Potency [6] | Potency [7] | outcome [8]

Cc1ccc2nc(N)[nH]c(=O)c2c1Sc1ccncc1
inactive: Potency [1] | Potency [2] | outcome [8]

CC[N+](CC)(CC)CCOc1ccc(/C=C/c2ccccc2)cc1
active: Potency [10] 23.7 µM | Potency [3] 3.47 µM | Potency [5] 3.47 µM | Potency [6] 15 µM

CCCCCCCCCCCCCCCCCCOCC(O)CO (stereo not drawn)
inactive: Potency [1] | Potency [2] | Potency [9] | Potency [3] | Potency [4] | Potency [5] | Potency [6] | Potency [7] | outcome [8]

N[C@H](C(=O)O)c1ccc(O)cc1
inactive: Potency [1] | Potency [2] | Potency [3] | Potency [4] | Potency [5] | Potency [6] | Potency [7] | outcome [8]

O=C(O)Cc1sc(-c2ccccc2)nc1-c1ccc(Cl)cc1
inactive: Potency [1] | Potency [2] | Potency [9] | Potency [3] | Potency [5] | Potency [6] | Potency [7] | outcome [8]

CC1CC(OC(=O)C(O)c2ccccc2)CC(C)(C)N1C (stereo not drawn)
inactive: Potency [1] | Potency [2] | Potency [9] | Potency [3] | Potency [4] | Potency [5] | Potency [6] | Potency [7] | outcome [8]

CC(=O)Nc1ccc(/C=N/NC(N)=S)cc1
inactive: Potency [1] | Potency [9] | Potency [3] | Potency [4] | Potency [5] | Potency [6] | Potency [7] | outcome [8]

O=C1NS(=O)(=O)c2ccccc21
inactive: Potency [1] | Potency [2] | Potency [3] | Potency [4] | Potency [6] | Potency [7] | outcome [8]

COc1ccccc1O
inactive: Potency [1] | Potency [2] | Potency [9] | Potency [3] | Potency [4] | Potency [5] | Potency [6] | outcome [8]
